{"source": "PubChem BioAssay AID463229", "about": "(Broad Institute, 2010)", "note": "In all, about 2,300 compounds went through this assay and about 2,100 (91%) were called active.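 The calls were made as follows: active = compounds raising the signal whose fitted half-maximal concentration is at or below their top tested dose (cut at about 25 µM in these data); inconclusive = flat fit at 30 to 70% activity, or a poor fit; inactive = the rest.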 So high a share suggests a set chosen from earlier hits. The list is a sample of the results. Results with a measured potency or affinity are listed apart."}
{"assay": "cytokine-free beta-cell viability effect – INS-1E rat cells, ATP luminescence, cherry pick, counter-screen for beta-cell apoptosis protection project, dose response (AID 463229)", "conditions": "INS-1E rat beta cells, no cytokines, CellTiter-Glo ATP, 48 h; series mostly up to 26 µM"}
{"smiles": "CCOC(=O)c1sc(SC)c2c1CCC/C2=N/OC", "outcome": "inactive"}
{"smiles": "COc1cnc(-c2ccccn2)nc1N(C)c1ccccc1", "outcome": "inactive"}
{"smiles": "O=C(CCCCC(=O)Nc1ccc(F)cc1F)Nc1ccc(F)cc1F", "outcome": "inactive"}
{"smiles": "C/C(=N\\Nc1nc(-c2ccccn2)nc2ccccc12)c1ccc(F)cc1", "outcome": "inactive"}
{"smiles": "O=C(c1ccc(F)c(S(=O)(=O)N2CCOCC2)c1)N1CCN(c2ccc(F)cc2)CC1", "outcome": "inactive"}
{"smiles": "CC1=C(C(=O)OCCNC(=O)c2ccccc2O)C(c2ccccc2[N+](=O)[O-])C(C(=O)OCC2CCCO2)=C(C)N1", "note": "(configuration not stated)", "outcome": "inactive"}
{"smiles": "COc1ccc(CN(C)C(=O)c2ccc(NS(=O)(=O)c3ccc(F)cc3)cc2)c(OC)c1OC", "outcome": "inactive"}
{"smiles": "CC[C@@H]1C/C=C\\Cc2ccccc2[C@H](C(=O)C[C@@H](O)CC(C)=O)OC1=O", "outcome": "inactive"}
{"smiles": "N#Cc1ccc(-c2csc(NNC(=O)c3ccccc3)n2)cc1", "outcome": "inactive"}
{"smiles": "CCn1c(=O)c(C(=O)Nc2ccccn2)c(O)c2ccccc21", "outcome": "inactive"}
{"smiles": "COc1ccc(CN2CCN(CCSc3ccc(C)cc3)CC2)c(OC)c1OC", "outcome": "inactive"}
{"smiles": "CCOC(=O)C1(Cc2cccc(Cl)c2)CCCN(C(=O)c2ccc(COC)s2)C1", "note": "(configuration not stated)", "outcome": "inactive"}
{"smiles": "CN(C)CCCNc1cc(C(C)(C)C)nc2c(-c3ccccc3)cnn12", "outcome": "inactive"}
{"smiles": "Cc1ccc2c(c1)Sc1c(ccc3ccccc13)N2", "outcome": "inactive"}
{"smiles": "COc1ccc(C(=O)c2c(C)c3ccccc3n2CC(O)CNC(C)C)cc1", "note": "(configuration not stated)", "outcome": "inactive"}
{"smiles": "COc1ccc(S(=O)(=O)Nc2ccc(O)c3ccccc23)cc1", "outcome": "inactive"}
{"smiles": "CN(Cc1ccccc1)C(=O)c1nc2ccccn2c1CN1CCCC1c1nccs1", "note": "(configuration not stated)", "outcome": "inactive"}
{"smiles": "CCn1c(=O)c([N+](=O)[O-])c(N2CCN(Cc3ccc4c(c3)OCO4)CC2)c2ccccc21", "outcome": "inactive"}
{"smiles": "O=C(C(Sc1ccccc1)c1ccccc1)N1CCN(c2ccccc2F)CC1", "note": "(configuration not stated)", "outcome": "inactive"}
{"smiles": "COc1ccc(N2CC(C(=O)N3CCN(c4ccccc4F)CC3)CC2=O)cc1", "note": "(configuration not stated)", "outcome": "inactive"}
{"smiles": "Cc1occc1C(=O)N1CCCC(N2CCN(c3cccc(C(F)(F)F)c3)CC2)C1", "note": "(configuration not stated)", "outcome": "inactive"}
{"smiles": "CC#CC[N+](C)(C)CCCCCCCC", "outcome": "inactive"}
{"smiles": "OCCN1CCN(C2Cc3cc(Cl)ccc3Sc3ccc(Cl)cc32)CC1", "note": "(configuration not stated) (tested in a mixture with another compound)", "outcome": "inactive"}
{"smiles": "O=[N+]([O-])c1cccc(/C=N/n2cnnc2)c1", "outcome": "inactive"}
{"smiles": "CC(C)NC(=S)NC(c1ccccc1)(c1ccccc1)c1ccccc1", "outcome": "inactive"}
{"smiles": "CC1CCN(C(=O)CCNS(=O)(=O)c2ccc(Br)cc2)CC1", "outcome": "inactive"}
{"smiles": "COc1ccc(Br)cc1CN(C)CC(=O)NCc1ccc(F)cc1", "outcome": "inactive"}
{"smiles": "Cc1nn(-c2ccccc2)c(C)c1NC(=O)COc1ccc(Br)cc1Cl", "outcome": "inactive"}
{"smiles": "CCSC1=NCCN1C(=O)C(C)(C)Oc1ccc(Cl)cc1", "outcome": "inactive"}
{"smiles": "Cc1cccc(C)c1NC(=O)CNC(=O)c1c(C)nn(C)c1Cl", "outcome": "inactive"}
{"smiles": "Cc1cccc(NC(=S)Nc2ccc3cn[nH]c3c2)c1", "outcome": "inactive"}
{"smiles": "Cc1ccc(O)c(/C=N/NC(=O)c2[nH]ncc2Br)c1", "outcome": "inactive"}
{"smiles": "NC(=S)N/N=C/c1c(O)ccc2ccccc12", "outcome": "inactive"}
{"smiles": "COc1ccc(N(C)S(=O)(=O)c2cccc(C(=O)Nc3nc(C)c(C(C)=O)s3)c2)cc1", "outcome": "inactive"}
{"smiles": "O=C(c1ccco1)c1coc2c1cc(O)c1ccccc12", "outcome": "inactive"}
{"smiles": "Cc1ccc2c(C)nc(Nc3nc(CSc4nc5ccccc5[nH]4)cc(=O)[nH]3)nc2c1", "outcome": "inactive"}
{"smiles": "Cc1ccc(C(=O)N/C(=C\\c2ccc(-c3ccccc3[N+](=O)[O-])o2)C(=O)NCCCN2CCOCC2)cc1", "outcome": "inactive"}
{"smiles": "C=CCN1C(=O)N/C(=C/c2ccc(N3CCOCC3)o2)C1=O", "outcome": "inactive"}
{"smiles": "C[C@H](CO)N1C[C@H](C)[C@@H](CN(C)C(=O)NC2CCCCC2)Oc2c(NC(=O)Nc3ccc(C(F)(F)F)cc3)cccc2C1=O", "outcome": "inactive"}
{"smiles": "COc1ccc(S(=O)(=O)N2CCNCC2)cc1OC", "outcome": "inactive"}
{"smiles": "CCOC(=O)C(NCCc1ccc(F)cc1)(NC(=O)CC)C(F)(F)F", "note": "(configuration not stated)", "outcome": "inactive"}
{"smiles": "Cc1cc(C)cc(OCCCn2ccnc2)c1", "outcome": "inactive"}
{"smiles": "O=c1[nH]c(NCCCO)nc2c1C1(CCCC1)Cc1ccccc1-2", "outcome": "inactive"}
{"smiles": "Nc1ccc(Nc2ccc([N+](=O)[O-])cc2[N+](=O)[O-])cc1", "outcome": "inactive"}
{"smiles": "COc1ccccc1NCC(=O)N/N=C/c1c(O)ccc2ccccc12", "outcome": "inactive"}
{"smiles": "C/C(N)=C(/C#N)C(=O)COC(=O)c1cc(-c2ccc(C)cc2)nc2ccccc12", "outcome": "inactive"}
{"smiles": "COc1ccc(C2=Nn3c(nnc3-c3ccccc3Cl)SC2)cc1OC1CCCC1", "outcome": "inactive"}
{"smiles": "CCn1c(SCC(=O)Nc2ccc(OC)cc2)nc2nc3c(cc2c1=O)CCCC3", "outcome": "inactive"}
{"smiles": "Cc1cccnc1CCNCc1c(C(=O)N2C[C@@H](C)O[C@@H](C)C2)nc2ccc(Cl)cn12", "outcome": "inactive"}
{"smiles": "Cc1ccccc1Oc1nc(-c2ccccn2)nc2ccccc12", "outcome": "inactive"}
{"smiles": "COc1cc2c(cc1OC)C(NC(=O)C(F)(F)F)CNC2=O", "note": "(configuration not stated)", "outcome": "inactive"}
{"smiles": "Cc1cccc(C2(c3cccc(C)c3)OC(=O)c3ccccc32)c1", "outcome": "inactive"}
{"smiles": "O=C(CN1C(=O)c2ccccc2S1(=O)=O)c1ccc(F)cc1", "outcome": "inactive"}
{"smiles": "O=c1c2c3c(sc2n(CCN2CCCCC2)c(=O)n1Cc1ccco1)CCCCC3", "outcome": "inactive"}
{"smiles": "CCCCn1cnc2c(c(-c3ccccc3)c(-c3ccccc3)n2Cc2ccco2)c1=N", "outcome": "inactive"}
{"smiles": "Cc1cc(C(=O)c2ccc3ccccc3c2)c(C)o1", "outcome": "inactive"}
{"smiles": "C=CCc1c(C)nc(C)nc1N/N=C/c1ccc(N(C)C)cc1", "outcome": "inactive"}
{"smiles": "Cc1cc(N2CCOCC2)nc(N)n1", "outcome": "inactive"}
{"smiles": "COc1ccccc1NCC(=O)N1CCN(S(=O)(=O)c2ccccc2)CC1", "outcome": "inactive"}
{"smiles": "Cc1ccc(NC(=O)C(C)Sc2nnc(C)n2C2CC2)cc1S(=O)(=O)N1CCOCC1", "note": "(configuration not stated)", "outcome": "inactive"}
{"smiles": "CNc1nc(N)c([N+](=O)[O-])c(Nc2cccc(F)c2)n1", "outcome": "inactive"}
{"smiles": "Cc1cccc(CNc2ccc(S(=O)(=O)N3CCCCC3)cc2)c1", "outcome": "inactive"}
{"smiles": "O=C(N/N=C/c1cccnc1)c1ccccc1NS(=O)(=O)c1cccs1", "outcome": "inactive"}
{"smiles": "O=C(c1cccc(Cl)c1)c1nn(-c2ccccc2)c(=O)cc1C(F)(F)F", "outcome": "inactive"}
{"smiles": "O=[N+]([O-])/C=C/c1cn(Cc2ccc(F)cc2)c2ccccc12", "outcome": "inactive"}
{"smiles": "Cc1csc2nc(NC(=O)c3ccccc3)sc(=O)c12", "outcome": "inactive"}
{"smiles": "CCOc1ccc(N(C)S(=O)(=O)c2ccc(C)c(C(=O)OCC(=O)c3c[nH]c4ccccc34)c2)cc1", "outcome": "inactive"}
{"smiles": "OC(CNC1CCCCC1)COCCOc1ccc(Br)cc1", "note": "(configuration not stated)", "outcome": "inactive"}
{"smiles": "Cc1cc(C)c(OCC(O)CNC(C)(C)C)c(C)c1", "note": "(configuration not stated)", "outcome": "inactive"}
{"smiles": "CC(C)(C)OC(=O)N1CCC(CNC(=O)c2cccs2)CC1", "outcome": "inactive"}
{"smiles": "COc1ccc(-c2ccnc(SCC(=O)N3CCN(c4ccccc4)CC3)n2)cc1", "outcome": "inactive"}
{"smiles": "O=C(NCc1nc2ccccc2[nH]1)C1=C[C@@H](C2CCCCC2)C[C@@H](OCc2ccc(CO)cc2)O1", "outcome": "inactive"}
{"smiles": "CCCOC(=O)/C(C(N)=NCc1ccccc1)=C(\\O)OCCC", "outcome": "inactive"}
{"smiles": "CCOC(=O)C1=C(CCc2ccccc2)NC(=O)NC1c1ccc2ccccc2c1", "note": "(configuration not stated)", "outcome": "inactive"}
{"smiles": "c1cc(-c2noc(CC3CCCCC3)n2)ccn1", "outcome": "inactive"}
{"smiles": "COc1ccccc1/C=N/OCc1cc(C(C)=O)ccc1OC", "outcome": "inactive"}
{"smiles": "CCCC(=O)N(CCN(C(=O)CCC)c1ccccc1)c1ccccc1", "outcome": "inactive"}
{"smiles": "NC(=O)c1ccccc1OC1CCC1", "outcome": "inactive"}
{"smiles": "CN(C)c1ccc(/C=C(\\C#N)C(=O)OCC(=O)N(C)C2CCS(=O)(=O)C2)cc1", "note": "(configuration not stated)", "outcome": "inactive"}
{"smiles": "COc1ccc(/C=C/C(=O)c2ccncc2)c2ccccc12", "outcome": "inactive"}
{"smiles": "COc1cc(CNCCO)cc(Cl)c1OCc1ccc(Cl)cc1Cl", "outcome": "inactive"}
{"smiles": "Cc1ccc(NC(=O)NCC2CCN(Cc3cccc(Cl)c3)CC2)cc1Cl", "outcome": "inactive"}
{"smiles": "CCc1ccc(-n2c(C)cc(/C=N/NC(=O)c3ccncc3)c2C)cc1", "outcome": "inactive"}
{"smiles": "Cc1cc(C)nc(-n2nc(C)cc2Nc2ccccc2)n1", "outcome": "inactive"}
{"smiles": "CC1=CC(C)(C)N(C(=O)CSc2nnc(-c3ccc(C)cc3)o2)c2ccc(C)cc21", "outcome": "inactive"}
{"smiles": "CCOC(=O)C(=Cc1ccc(Br)cc1)C(=O)OCC", "outcome": "inactive"}
{"smiles": "O=[N+]([O-])c1ccc(N2CCN(CCOc3nonc3-c3ccccc3)CC2)c(Cl)c1", "outcome": "inactive"}
{"smiles": "Cc1ccccc1OC1C(=O)N(Cc2ccc3c(c2)OCO3)C1c1sccc1C", "note": "(configuration not stated)", "outcome": "inactive"}
{"smiles": "CC(Sc1nnc2c(n1)[nH]c1ccccc12)C(=O)N(C)C1CCCCC1", "note": "(configuration not stated)", "outcome": "inactive"}
{"smiles": "CCCC1(c2ccccc2)NC(=O)N(CC(=O)Nc2cc(C)ccc2OC)C1=O", "note": "(configuration not stated)", "outcome": "inactive"}
{"smiles": "O=[N+]([O-])c1ccc(-n2cnc3ccccc32)c([N+](=O)[O-])c1", "outcome": "inactive"}
{"smiles": "CCS(=O)(=O)c1ncc(Cl)c(C(=O)Nc2ccccc2OC)n1", "outcome": "inactive"}
{"smiles": "Cc1ccc(OCc2cc(C(=O)N(C)Cc3cc(C4CC4)n[nH]3)no2)cc1C", "outcome": "inactive"}
{"smiles": "COCCCNC(=S)N/N=C/c1cccc(OC)c1O", "outcome": "inactive"}
{"smiles": "O=C(Nc1ccc(F)cc1F)N1CCCN(CCOc2ccccc2)CC1", "outcome": "inactive"}
{"smiles": "CC(=O)Nc1ccc(S(=O)(=O)N2c3ccccc3NC(=O)CC2C)c(Cl)c1", "note": "(configuration not stated)", "outcome": "inactive"}
{"smiles": "Cc1cccc(NC(=O)Cn2c(/C=C/c3ccccc3)nc3ccccc32)c1", "outcome": "inactive"}
{"smiles": "O=C(Oc1cccc2cccnc12)c1cccc(N2C(=O)C3C4CCC(C4)C3C2=O)c1", "note": "(configuration not stated)", "outcome": "inactive"}
{"smiles": "O=C(Cn1ncc(Cl)c(Cl)c1=O)c1ccc2c(c1)OCCO2", "outcome": "inactive"}
{"smiles": "O=c1c(Cl)c(Cl)cnn1Cc1ccc(F)cc1", "outcome": "inactive"}
{"smiles": "Cc1ccc2ccc3ccc(C)nc3c2n1", "outcome": "inactive"}
{"smiles": "CCOCCCNC(=O)c1c[nH]c2cc(OC)ccc2c1=O", "outcome": "inactive"}
{"smiles": "COc1ccc(C(=O)CSc2n[nH]c(=O)n2Cc2ccco2)cc1", "outcome": "inactive"}
{"smiles": "CCOc1ccc(OCC)c(S(=O)(=O)NCCOC23CC4CC(CC(C4)C2)C3)c1", "outcome": "inactive"}
{"smiles": "C=CCN(CC=C)CC(O)Cn1c2ccccc2c2ccccc21", "note": "(configuration not stated)", "outcome": "inactive"}
{"smiles": "O=C(NCc1ccccn1)c1cc(-c2ccc(Cl)cc2)oc1C(F)(F)F", "outcome": "inactive"}
{"smiles": "CCN(CC(=O)Nc1ccc(NC(C)=O)cc1)C(=O)CCCOc1ccc(C(C)(C)C)cc1", "outcome": "inactive"}
